The record followed here is PubChem BioAssay (EPA / NIEHS).

Read-out in experiment [1]: Human Leukocyte Antigen - DR isotype (HLADR), HLA-DRA (gene 3122)
The experiment in a line: BSK_BE3C_HLADR: BioMAP Diversity Plus: BE3C Assay for Human Leukocyte Antigen - DR isotype (HLADR) Biomarker Activity (AID 2283032). To be noted: primary human bronchial epithelial cells; actives raise or lower the signal. A digest of the protocol: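 Cell-surface HLA-DR ELISA readout at 24 h after dosing in the BE3C primary human lung bronchial epithelial system; gain or loss of signal against DMSO, with parallel sulforhodamine B staining of total protein for overt cytotoxicity.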

Read-out in experiment [2]: Vascular cell adhesion molecule 1 (VCAM1), VCAM1 (gene 7412)
Nature of the experiment: BSK_4H_VCAM1: BioMAP Diversity Plus: 4H Assay for Vascular cell adhesion molecule 1 (VCAM1) Biomarker Activity (AID 2283033).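 Further: cell-surface VCAM-1 protein measured by ELISA.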 The following applies: primary human endothelial cells (HUVEC); actives raise or lower the signal. A digest of the protocol:
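VCAM-1 ELISA read 24 h after chemical dosing of HUVEC in the BioMAP 4H system, with gain or loss of signal fitted relative to DMSO. Parallel SRB staining (560 nm) checked overt cytotoxicity.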

Read-out in experiment [3]: Interferon-gamma inducible Protein 10 (IP10), CXCL10 (gene 3627)
The experiment in a line: BSK_BE3C_IP10: BioMAP Diversity Plus: BE3C Assay for Interferon-gamma inducible Protein 10 (IP10) Biomarker Activity (AID 2283034). To be noted: primary human bronchial epithelial cells; actives raise or lower the signal. The gist of the method:
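IP-10 quantified by ELISA in human primary bronchial epithelial cell cultures at 24 hours post-dosing. Gain or loss of signal fitted relative to DMSO; parallel SRB staining assessed overt cytotoxicity.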

Read-out in experiment [4]: Monokine induced gamma interferon (MIG), CXCL9 (gene 4283)
Nature of the experiment: BSK_BE3C_MIG: BioMAP Diversity Plus: BE3C Assay for Monokine induced gamma interferon (MIG) Biomarker Activity (AID 2283035). The following applies: primary human bronchial epithelial cells; actives raise or lower the signal. The gist of the method: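 hu bronchial epithelial 1° cells, 24 h cpd; MIG by ELISA; bidirectional fit, DMSO = baseline.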

Read-out in experiment [5]: Transforming growth factor beta 1 (TGFb1), TGFB1 (gene 7040)
The experiment in a line: BSK_BE3C_TGFb1: BioMAP Diversity Plus: BE3C Assay for Transforming growth factor beta 1 (TGFb1) Biomarker Activity (AID 2283036;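 further: TGF-b1 protein level measured by ELISA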). To be noted: primary human bronchial epithelial cells; actives raise or lower the signal. A digest of the protocol: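 ELISA readout of TGF-b1 from human lung bronchial epithelial primary cells, taken 24 h post-treatment. Gain or loss of signal fitted relative to DMSO baseline, with parallel SRB staining for overt cytotoxicity.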

Read-out in experiment [6]: Plasminogen activator inhibitor-1 (PAI1), SERPINE1 (gene 5054)
The experiment in a line: BSK_BE3C_PAI1: BioMAP Diversity Plus: BE3C Assay for Plasminogen activator inhibitor-1 (PAI1) Biomarker Activity (AID 2283037). To be noted: primary human bronchial epithelial cells; actives raise or lower the signal. A digest of the protocol:
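PAI-1 was measured by ELISA in human primary bronchial epithelial cultures 24 h after chemical dosing, with cytotoxicity checked by SRB total-protein staining in parallel cultures. Activity was fitted in both directions relative to DMSO.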

Read-out in experiment [7]: urokinase plasminogen activator (uPA), PLAU (gene 5328)
Nature of the experiment: BSK_BE3C_uPA: BioMAP Diversity Plus: BE3C Assay for urokinase plasminogen activator (uPA) Biomarker Activity (AID 2283038).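 On outcome: uPA protein level quantified by ELISA in cell cultures; uPA read one day after compound addition.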 To be noted: primary human bronchial epithelial cells; actives raise or lower the signal. The gist of the method: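 ELISA read-out of uPA in human lung primary bronchial epithelial cultures, 24 h post-dosing. Gain or loss of signal fitted bidirectionally relative to DMSO baseline; cytotoxicity checked in parallel cultures via SRB total protein stain.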

Read-out in experiment [8]: Urokinase-type plasminogen activator receptor (uPAR), PLAUR (gene 5329)
Nature of the experiment: BSK_BE3C_uPAR: BioMAP Diversity Plus: BE3C Assay for Urokinase-type plasminogen activator receptor (uPAR) Biomarker Activity (AID 2283039).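 On outcome: cells exposed to compound for one day before measurement.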 The following applies: primary human bronchial epithelial cells; actives raise or lower the signal. The gist of the method:
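uPAR levels were measured by ELISA after 24 h compound treatment of primary human bronchial epithelial cells, fitted in both directions relative to DMSO. Parallel SRB staining served as the cytotoxicity read-out.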

Read-out in experiment [9]: Interleukin-6 (IL6), IL6 (gene 3569)
The experiment in a line: BSK_CASM3C_IL6: BioMAP Diversity Plus: CASM3C Assay for Interleukin-6 (IL6) Biomarker Activity for (AID 2283040). To be noted: primary human coronary artery smooth muscle cells; actives raise or lower the signal.

Read-out in experiment [10]: Tissue plasminogen activator (tPA), PLAT (gene 5327)
Nature of the experiment: BSK_BE3C_tPA: BioMAP Diversity Plus: BE3C Assay for Tissue plasminogen activator (tPA) Biomarker Activity (AID 2283041).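 On outcome: tPA level quantified by ELISA one day after compound addition.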 To be noted: primary human bronchial epithelial cells; actives raise or lower the signal. A digest of the protocol:
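tPA measured by ELISA 24 h after dosing human primary bronchial epithelial cells (BE3C system). Changes in either direction were fitted against DMSO. Parallel cultures were stained with SRB to flag overt cytotoxicity.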

Read-out in experiment [11]: Interleukin-8 (IL8), CXCL8 (gene 3576)
The experiment in a line: BSK_CASM3C_IL8: BioMAP Diversity Plus: CASM3C Assay for Interleukin-8 (IL8) Biomarker Activity (AID 2283042).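 Further: IL-8 protein level quantified by ELISA.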 To be noted: primary human coronary artery smooth muscle cells; actives raise or lower the signal.

Read-out in experiment [12]: Human Leukocyte Antigen - DR isotype (HLADR), HLA-DRA (gene 3122)
Nature of the experiment: BSK_CASM3C_HLADR: BioMAP Diversity Plus: CASM3C Assay for Human Leukocyte Antigen - DR isotype (HLADR) Biomarker Activity (AID 2283043).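 Further: cell-surface HLA-DR protein level quantified by ELISA.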 To be noted: primary human coronary artery smooth muscle cells; actives raise or lower the signal.

Read-out in experiment [13]: Macrophage colony-stimulating factor (MCSF), CSF1 (gene 1435)
Nature of the experiment: BSK_CASM3C_MCSF: BioMAP Diversity Plus: CASM3C Assay for Macrophage colony-stimulating factor (MCSF) Biomarker Activity (AID 2283044).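 Further: M-CSF protein amount quantified by ELISA after 24 h exposure.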 The following applies: primary human coronary artery smooth muscle cells; actives raise or lower the signal.

Read-out in experiment [14]: Low-density lipoprotein receptor (LDLR), LDLR (gene 3949)
Nature of the experiment: BSK_CASM3C_LDLR: BioMAP Diversity Plus: CASM3C Assay for Low-density lipoprotein receptor (LDLR) Biomarker Activity (AID 2283045).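 Further: LDLR protein level on the cell surface quantified by ELISA.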 The following applies: primary human coronary artery smooth muscle cells; actives raise or lower the signal.

Read-out in experiment [15]: Monocyte Chemoattractant Protein-1 (MCP1), CCL2 (gene 6347)
Nature of the experiment: BSK_CASM3C_MCP1: BioMAP Diversity Plus: CASM3C Assay for Monocyte Chemoattractant Protein-1 (MCP1) Biomarker Activity (AID 2283046).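 Further: MCP-1 level quantified by ELISA 24 h after dosing.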 The following applies: primary human coronary artery smooth muscle cells; actives raise or lower the signal.

Experiment [16] can be described thus: BSK_CASM3C_Proliferation: Cell Proliferation Assessment in the BioMAP Diversity Plus: CASM3C Assay (AID 2283047).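 Further: sulforhodamine B total protein stain as relative cell number at 560 nm; sub-confluent cells exposed 48 h before staining; fitted both ways against DMSO so gain or loss of cell number.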 To be noted: primary human coronary artery smooth muscle cells.
Read-out in experiment [17]: Monokine induced gamma interferon (MIG), CXCL9 (gene 4283)
The experiment in a line: BSK_CASM3C_MIG: BioMAP Diversity Plus: CASM3C Assay for Monokine induced gamma interferon (MIG) Biomarker Activity (AID 2283048).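 Further: MIG protein level measured by ELISA.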 To be noted: primary human coronary artery smooth muscle cells; actives raise or lower the signal.

Read-out in experiment [18]: serum amyloid A (SAA), SAA1 (gene 6288)
The experiment in a line: BSK_CASM3C_SAA: BioMAP Diversity Plus: CASM3C Assay for serum amyloid A (SAA) Biomarker Activity (AID 2283049).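 Further: SAA protein level quantified by ELISA.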 To be noted: primary human coronary artery smooth muscle cells; actives raise or lower the signal.

Experiment [19] in a line: BSK_CASM3C_SRB: Viability Assessment in the BioMAP Diversity Plus: CASM3C Assay (AID 2283050). The following applies: primary human coronary artery smooth muscle cells.
Read-out in experiment [20]: Thrombomodulin, THBD (gene 7056)
Nature of the experiment: BSK_CASM3C_Thrombomodulin: BioMAP Diversity Plus: CASM3C Assay for Thrombomodulin Biomarker Activity (AID 2283051).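 Further: thrombomodulin protein level measured by ELISA 24 h after dosing.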 To be noted: primary human coronary artery smooth muscle cells; actives raise or lower the signal.

By AC50 is commonly meant the concentration at which the activity in the assay is half-maximal.

Where “and” joins values, the source holds several entries; their conditions need not be identical. Equal entries are not always repeated. Some structures have more than one record in an assay (separate samples or runs), and their calls can disagree. Calls of active or inactive are those of the source. How the source made its calls: active means hit-call score of the fitted dose curve at least 0.9, where 1 is the maximum; inactive means score below 0.9.

Consider `O=C(O)c1ccccc1C(c1ccc(O)cc1)c1ccc(O)cc1`, for which the concentration at half-maximal activity (AC50) is 31.6 µM (active) in experiment [1], 31.1 µM (active) in [3] and 33.4 µM (active) in experiment [6]. Besides, the outcome in experiment [2], in [4], in experiment [5], in [7], in [8] and in [9] was inactive. Besides, the result in experiment [10], in [11], in experiment [12], in experiment [13], in experiment [14] and in [15] was inactive. In addition, the result in experiment [16], in experiment [17], in [18], in experiment [19] and in experiment [20] was inactive.

Consider `FC(F)(I)C(F)(F)C(F)(F)C(F)(F)C(F)(F)C(F)(F)I`, for which the AC50 in [3] is 18.4 µM (active) and 16.9 µM (active) and 45.2 µM (active); in experiment [4], 45.1 µM (active) [middle of 5 runs]; in experiment [6], 24.9 µM (active) [middle of 5 runs]; in experiment [7], 40.3 µM (active) [middle of 5 runs]; in [8] it was 43.5 µM (active) [middle of 5 runs]; in experiment [9] it was 35.9 µM (active) [middle of 5 runs]. Also, the half-maximal activity concentration (AC50) in experiment [11] is 30 µM (active) [middle of 5 runs]; in [13], 25.9 µM (active) [middle of 5 runs]; in [14], 22 µM (active) [middle of 5 runs]; in experiment [15], 21.6 µM (active) [middle of 5 runs]; in [16], 13.6 µM (active) [middle of 5 runs]; in experiment [17], 29.7 µM (active) [middle of 5 runs]. The AC50 in experiment [18] was 17 µM (active) [middle of 5 runs]; in experiment [19], 23.3 µM (active) [middle of 5 runs]; in experiment [20], 17.8 µM (active) and 50.8 µM (active) and 7.99 µM (active). Besides, the result in [10] and in experiment [20] was inactive.

Regarding `CCOC(=O)CC(O)(CC(=O)OCC)C(=O)OCC`, the outcome in experiment [1], in experiment [2], in experiment [3], in experiment [4], in [5] and in experiment [6] was inactive. The result in experiment [7], in [8], in [9], in experiment [10], in experiment [11] and in [12] was inactive. Besides, the result in experiment [13], in experiment [14], in [15], in experiment [16], in experiment [17] and in experiment [18] was inactive. The result in experiment [19] and in experiment [20] was inactive.

As to `CCCCOCCO`, the outcome in experiment [1], in [2], in experiment [3], in [4], in experiment [5] and in experiment [6] was inactive. In addition, the result in experiment [7], in experiment [8], in experiment [9], in [10], in [11] and in experiment [12] was inactive. Besides, the result in [13], in [14], in experiment [15], in experiment [16], in experiment [17] and in experiment [18] was inactive. Also, the result in experiment [19] and in experiment [20] was inactive.

As for `NC(=O)N(O)[C@@H]1C=C[C@H](Oc2cccc(Oc3ccc(F)cc3)c2)C1`, the outcome in [1], in experiment [2], in experiment [4], in experiment [5], in experiment [6] and in experiment [7] was inactive. For the same molecule, the outcome in experiment [8], in [9], in [11], in [13], in experiment [14] and in [15] was inactive. The result in experiment [17], in experiment [18] and in experiment [19] was inactive. The concentration at half-maximal activity (AC50) is 30.7 µM (active) in [3]; 5.68 µM (active) in experiment [10]; 3.95 µM (active) in [12]; 7.17 µM (active) in experiment [16]; 9.41 µM (active) in [20].
